In PubChem BioAssay (NCI) one finds growth data, which are given here for 13 molecules.

Test systems include NCI-H23 lung; NCI-H226 lung; NCI-H322M lung; HOP-62 NSCLC; NCI-H460 lung; HOP-92 NSCLC; NCI-H522 lung; A549/ATCC NSCLC; 786-0 renal; COLO 205 colon.
Common to all, as to test: NCI-60 one-dose screen, 48 h (100 = growth as untreated, 0 = no growth, -100 = all killed)
Holding throughout (settings): 10 µM unless noted

Each structure is given as a SMILES string. This is part of a sample that, as a whole, favours compounds with a hit. Of some 83,000 tested, about 20% had one in any assay.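 Each cell line was grown in a 96-well plate and treated with one concentration of compound for 48 hours. Values below 10 were considered active.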 Unmarked numbers belong to inactive results. Active and inactive are the calls of the source.

Consider `COc1cc(NCCCCN=C(N)N)c2ncccc2c1`, for which the growth with NCI-H23 lung was 13.9%; with NCI-H226 lung, 98.9%; in the assay with NCI-H322M lung it was 73.5%; in the assay on HOP-62 NSCLC, 80.9%; with NCI-H460 lung it was 104%; in the assay with HOP-92 NSCLC it was 68.8%. The growth in the assay with NCI-H522 lung is -9.41% (active); with A549/ATCC NSCLC it was 86.8%; in the assay on 786-0 renal, 91.6%; in the assay with COLO 205 colon, 82.6%.
Turning to `Cc1ccc(SCN2CCN(c3cccc(Cl)c3)CC2)cc1`, the growth with NCI-H23 lung is 94.4%; in the assay with NCI-H226 lung it was 80.9%; in the assay with NCI-H322M lung, 88.7%; in the assay on HOP-62 NSCLC it was 114%; with NCI-H460 lung it was 98.4%; with HOP-92 NSCLC, 89.7%. For the same molecule, the growth is 96% in the assay with NCI-H522 lung, 106% in the assay on A549/ATCC NSCLC, 94.8% in the assay with 786-0 renal and 115% in the assay with COLO 205 colon.
`C=CCSc1nnc(-c2ccc(C(C)(C)C)cc2)n1-c1cccc(C(F)(F)F)c1`: the growth was 35.4% in the assay on NCI-H23 lung; 44.7% in the assay on NCI-H226 lung; 77.7% in the assay on NCI-H322M lung; 67.3% in the assay with HOP-62 NSCLC; 29.3% in the assay with NCI-H460 lung; 28.9% with HOP-92 NSCLC. Moreover, the growth was 37.3% in the assay with NCI-H522 lung, 21.2% in the assay with A549/ATCC NSCLC, 30.4% with 786-0 renal and 41.1% in the assay with COLO 205 colon.
Take `CCCCCCCCCCNC(=O)CCl`: the growth with NCI-H23 lung was 47.5%; in the assay on NCI-H226 lung, 85.7%; with NCI-H322M lung, 92.8%; in the assay on HOP-62 NSCLC it was 81.3%; with NCI-H460 lung, 92.9%; with HOP-92 NSCLC it was 36.2%. Further, the growth in the assay with NCI-H522 lung is 50.4%; in the assay on A549/ATCC NSCLC it was 93.6%; with 786-0 renal, 82.3%; in the assay on COLO 205 colon it was 116%.
Turning to `Cc1ccc(-c2nc(/C=N/Nc3cc(C)nc4ccc(Cl)cc34)c(C)o2)cc1`, the growth in the assay on NCI-H23 lung is 44.5%; with NCI-H226 lung it was 81.3%; with NCI-H322M lung, -82.5% (active); in the assay on HOP-62 NSCLC it was 74.9%; in the assay on NCI-H460 lung it was -77.2% (active); in the assay on HOP-92 NSCLC it was 29.9%. The growth in the assay on NCI-H522 lung was -69.5% (active); in the assay on A549/ATCC NSCLC, -47.4% (active); in the assay on 786-0 renal, -93.2% (active); in the assay with COLO 205 colon, -86% (active).
Consider `CC1=C(NCCN2CCCC2)C(=O)c2c(OCc3ccc(F)c(Cl)c3)cccc2C1=O`, for which the growth is 69.8% in the assay on NCI-H23 lung; 90.4% in the assay on NCI-H226 lung; 64.3% in the assay on NCI-H322M lung; 68.8% in the assay with HOP-62 NSCLC; 57.7% with NCI-H460 lung; 57.1% with HOP-92 NSCLC. The growth with NCI-H522 lung is 76%; in the assay on A549/ATCC NSCLC, 78.3%; in the assay on 786-0 renal it was 63.6%; in the assay with COLO 205 colon it was 69.5%.
`COc1ccc(-c2csc(NC(=O)CN3CCN(c4cc5c(cc4F)c(=O)c(C(=O)O)cn5C4CC4)CC3)n2)cc1`: the growth in the assay on NCI-H23 lung was 9.73% (active); with NCI-H226 lung it was 16%; in the assay with NCI-H322M lung, 17.1%; in the assay with HOP-62 NSCLC it was 15.4%; in the assay with NCI-H460 lung, 3.8% (active); with HOP-92 NSCLC, -17.2% (active). Also, the growth with NCI-H522 lung is -9.19% (active); in the assay on A549/ATCC NSCLC it was 9.1% (active); in the assay with 786-0 renal it was 24.4%; in the assay with COLO 205 colon, 12.6%.
Regarding `COc1cccc2c1C(=O)c1c(O)c3c(c(O)c1C2=O)C[C@@](O)(/C(C)=N/NC(=O)c1ccc(Cl)cc1)C[C@@H]3OC1CC(N)C(O)C(C)O1` (stereo not given in full), the growth is -39.7% (active) in the assay with NCI-H23 lung; -39.4% (active) in the assay on NCI-H226 lung; -35.3% (active) in the assay with NCI-H322M lung; -17% (active) with HOP-62 NSCLC; -21.8% (active) with NCI-H460 lung; -6.16% (active) with HOP-92 NSCLC. Further, the growth is -70.1% (active) in the assay on NCI-H522 lung, -32.8% (active) in the assay with A549/ATCC NSCLC, -6.44% (active) with 786-0 renal and -81.4% (active) in the assay on COLO 205 colon.
As for `NC(CC(=O)O)C(=O)OCc1ccccc1` (stereo not given), the growth with NCI-H23 lung was 104%; with NCI-H226 lung it was 95.1%; in the assay on NCI-H322M lung, 84.2%; in the assay with HOP-62 NSCLC, 86.7%; in the assay on NCI-H460 lung, 103%; in the assay on HOP-92 NSCLC, 86.3%. Also, the growth with NCI-H522 lung was 84.3%; in the assay with A549/ATCC NSCLC, 105%; in the assay with 786-0 renal, 98.6%; in the assay with COLO 205 colon, 106%.
`CCCCCCCCCCCCCC(=O)C(C)N` (stereo not given): the growth with NCI-H23 lung was 51.6%; with NCI-H226 lung, 87.9%; with NCI-H322M lung, 53.5%; in the assay with HOP-62 NSCLC it was 22.3%; in the assay on NCI-H460 lung it was 4.75% (active); in the assay on HOP-92 NSCLC it was 8.22% (active). For the same molecule, the growth was 0.193% (active) with NCI-H522 lung, 51.6% with A549/ATCC NSCLC, 71.3% in the assay with 786-0 renal and 15.9% in the assay with COLO 205 colon.
Take `COc1ncc(-c2ccc3ncnc(Nc4cccc(Cl)c4)c3c2)cc1NS(C)(=O)=O`: the growth in the assay with NCI-H23 lung was 37.4%; in the assay on NCI-H226 lung, 47.2%; in the assay with NCI-H322M lung, -6.97% (active); with HOP-62 NSCLC, 56.6%; in the assay with NCI-H460 lung, 28.3%; in the assay on HOP-92 NSCLC it was -14.7% (active). Moreover, the growth with NCI-H522 lung was 33.3%; with A549/ATCC NSCLC, 15.8%; in the assay on 786-0 renal it was 46.2%; with COLO 205 colon, 41.5%.
In the case of `CCCCCCNC(=O)Oc1ccc(/C(=C(\C)c2ccccc2)c2ccc(OCCN(CC)CC)cc2)cc1`, the growth with NCI-H23 lung was 69.6%; with NCI-H226 lung, 82.6%; with NCI-H322M lung, 90%; in the assay with HOP-62 NSCLC, 83.2%; in the assay on NCI-H460 lung it was 7.03% (active); with HOP-92 NSCLC, 39.1%. Moreover, the growth with NCI-H522 lung is 47.8%; in the assay on A549/ATCC NSCLC, 49.9%; in the assay on 786-0 renal it was 44.7%; in the assay with COLO 205 colon, -4.77% (active).
For `COc1ccc(S(=O)(=O)NCCCNc2nccc(-c3c(-c4cccc(N)c4)nc4sccn34)n2)cc1`, the growth was 97.4% in the assay with NCI-H23 lung; 89.4% in the assay on NCI-H226 lung; 101% in the assay on NCI-H322M lung; 117% in the assay with HOP-62 NSCLC; 97.1% in the assay with NCI-H460 lung; 92.8% in the assay with HOP-92 NSCLC. Moreover, the growth in the assay on NCI-H522 lung was 101%; in the assay on A549/ATCC NSCLC, 99.7%; in the assay on 786-0 renal, 92.1%; in the assay on COLO 205 colon it was 75.8%.
